An excerpt weighted towards active compounds, which were near 4.2% of everything screened.
tim23-1 inh = growth inhibitors of tim23-1 mutant yeast, primary screen, luminescence, uHTS. actives 1.3% (n = 330,000). inhibition, % at 20 µM. S. cerevisiae tim23-1 growth, BacTiter-Glo luminescence, 24 h;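 active = growth inhibition of the mutant yeast at or above 50%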;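 also: temperature-sensitive mutant grown at 25 °C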
TIM10 inh = growth inhibitors of isogenic TIM10 control yeast, primary screen, counter-screen for tim10-1 yeast inhibitor project, luminescence, uHTS; S. cerevisiae TIM10 strain growth, BacTiter-Glo luminescence, 24 h; inhibition, % at 10 µM; actives 1.4% (n = 330,000); AID 463195, 2010;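 active = inhibition of 40% or more at the single tested concentration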;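 also: wild-type TIM10 isogenic control strain grown at permissive 25 °C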
NALP1 yeast inh = NALP1 inflammasome inhibitors in reconstituted yeast, colorimetric, S. cerevisiae, triplicate retest | AID 2071, 2009 | inhibition, % at 10 µM | actives 0.61% (n = 280,000) | S. cerevisiae NALP1/ASC/caspase-1 growth, X-gal OD620, 72 h; in the data active = inhibition mostly above about 24%, no sharp cut-off; inactive = mostly below about 32%
tim10-1 inh = growth inhibitors of tim10-1 mutant yeast, primary screen, luminescence, uHTS; S. cerevisiae tim10-1 ts strain growth, BacTiter-Glo, 24 h; inhibition, % at 20 µM; actives 2.2% (n = 330,000);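 active = inhibition of at least 40%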;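 also: mutant grown at 25 °C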
NLRP3 yeast inh = NALP3 inflammasome inhibitors in reconstituted yeast, primary screen, luminescence, uHTS; Yeast reconstituted NLRP3/ASC/caspase-1, beta-gal luminescence, 24 h; inhibition, % at 10 µM; actives 0.39% (n = 330,000);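 active = inhibition of 50% or more; inactive = inhibition below 50%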
V-ATPase pH = regulators of yeast V-ATPase proton pumping, primary screen, pHLuorin cytosolic pH fluorescence; response, % at 10 µM; S. cerevisiae; actives 0.37% (n = 350,000); AID 504577, 2011; in the data active = response mostly above about 7.3%, no sharp cut-off; inactive = mostly below about 5.4%; also: actives read high
VATPase regulator = yeast V-ATPase proton pumping modulators, confirmation, S. cerevisiae, pH-sensitive GFP, second cherry-pick; shares compounds with V-ATPase pH; response, % at 10 µM; actives 2% (n = 980); S. cerevisiae pHLuorin cytosolic pH, V-ATPase proton transport; in the data active = response above about 24%
Hits are given with their value; – = inactive; · = no result given.

SMILES	tim23-1 inh	TIM10 inh	NALP1 yeast inh	tim10-1 inh	NLRP3 yeast inh	V-ATPase pH	VATPase regulator
COc1cc(/C=C/C(=O)c2ccc(C)c([N+](=O)[O-])c2)cc(OC)c1O	–	–	–	–	–	–	·
CNc1cnn(-c2ccccc2)c(=O)c1Cl	–	–	–	–	–	–	·
CCOC(=O)C1CCCN(c2c(NCCCN3CCCC(C)C3)c(=O)c2=O)C1 (stereo not drawn)	–	–	–	–	–	13	–
COc1cc(/C=C(/C#N)c2ccc(F)cc2)ccc1Oc1ccc([N+](=O)[O-])cn1	–	–	–	–	–	–	·
Cc1cc(C(F)(F)F)nc(SCC(=O)Nc2c(C)n(C)n(-c3ccccc3)c2=O)n1	–	–	–	–	–	–	·
NS(=O)(=O)c1ccc(CNS(=O)(=O)c2ccc3c(c2)OCCO3)cc1	–	–	–	–	–	–	·
O=c1c2c(-c3ccccc3)csc2ncn1/N=C/c1cccc([N+](=O)[O-])c1O	–	–	–	–	–	81.8	–
O=C(C1CCN(c2nc(-c3ccccc3)nc3c2CCC3)CC1)N1CCC(O)CC1	–	–	–	–	–	11.3	–
COc1ccc(NC(=O)Cn2c(=O)n(-c3ccc(CC(=O)NCc4ccco4)cc3)c(=O)c3ccccc32)cc1	–	–	–	–	–	–	·
COC(=O)c1ccc(NC(=O)c2snnc2-c2ccccc2)cc1	–	–	–	–	–	8.2	–
COc1ccccc1NC(=S)NCCc1ccccc1	–	–	–	–	–	–	·
O=[N+]([O-])c1ccc(F)cc1OCc1nc(-c2cccs2)no1	·	·	–	·	·	15.2	–
Cc1snc(S(=O)(=O)/C(C#N)=N/Nc2cccc(C(F)(F)F)c2)c1C#N	–	–	–	–	–	25	–
CCn1nccc1C(=O)Nc1ccc(Cl)cn1	–	–	–	–	–	–	·
CC(=O)Nc1cc(C(=O)N2CCc3ccccc3C2)ccc1Sc1ccc(F)cc1	–	–	–	–	–	–	·
Cc1c(Cl)cccc1NC(=O)CSc1nc(=O)n(CCCN2CCOCC2)c2c1CCCC2	·	·	·	·	·	–	·
CCc1c(C)nc2ncnn2c1Nc1ccc(C(C)=O)cc1	–	–	–	–	–	–	·
CC/S(C)=N/S(=O)(=O)c1ccc(C)cc1 (stereo not drawn)	–	–	–	–	–	–	·
CCN1CCN(CCCNC(=O)Cn2nc(C)n3nc(-c4ccccc4)cc3c2=O)CC1	–	–	–	–	–	19	–
COC(=O)CNc1cc(S(=O)(=O)N2CCCCC2)ccc1Oc1cccc(C)c1	–	–	–	–	–	–	·
CCc1cc(-c2cnnn2Cc2ccc3ccccc3c2)ccc1-c1cn(CC(C)C)nn1	·	·	·	·	·	7.2	–
COc1ccccc1NS(=O)(=O)c1cccc(C(=O)N2CCN(Cc3ccc4c(c3)OCO4)CC2)c1	–	–	·	–	–	–	·
O=c1c2ccccc2sn1-c1ccc(Cl)cc1	·	·	·	·	·	–	–
C/C=C/C(=O)N[C@@H]1c2ccccc2CC[C@@H]1OCc1ccccc1	–	–	·	–	·	–	·
C=C(C)[C@@H]1CC=C(CN2CCC(CCOC)(C(=O)OCC)CC2)CC1	–	–	–	–	–	–	·
SMILES	tim23-1 inh	TIM10 inh	NALP1 yeast inh	tim10-1 inh	NLRP3 yeast inh	V-ATPase pH	VATPase regulator
Cc1ccc(/C=C/C(=O)NC(=S)Nc2ccccc2C(=O)NC2CCCCC2)cc1	–	–	–	–	–	–	·
O=C(Nc1cccc(C(F)(F)F)c1)c1cccnc1N1CCN(c2ccccc2)CC1	–	–	–	–	–	12.3	–
Cc1cc(C(=O)O)c2ccccc2n1	–	–	–	–	–	16	–
CC(=O)N/C(=C\c1ccccc1)C(=O)N1CCOCC1	–	–	–	–	–	10	–
COC(=O)Cc1c(C)c2ccc(OC3CCCCC3=O)c(C)c2oc1=O (stereo not drawn)	–	–	–	–	–	–	·
CC(C)OC(=O)CSc1nc2c(c(C3CC=CCC3)c1C#N)CCC2 (stereo not drawn)	–	–	–	–	–	–	·
CN(CC(=O)Nc1ccc(N2CCOCC2)cc1)C(=O)CCNC(=O)c1ccc(Br)cc1	–	–	·	–	–	–	·

High-throughput results deposited in PubChem by several laboratories.
